Results filed as inconclusive are left out. A call without a number means that no potency is given here. Values without a mark were called inactive. Calls of active or inactive are those of the source. The call rests on the fitted dose curve; in most records, active means well fitted curve in the direction sought with a large enough effect; inconclusive means small, poorly fitted or top-dose-only effect, or another doubt; inactive means no such curve, though single readings can be large; an effect the other way counts as inactive or inconclusive.
Legend:
[1] = molecular target: Aldehyde dehydrogenase, mitochondrial (Homo sapiens) (UniProt P05091); assay: qHTS for Inhibitors of the Aldehyde Dehydrogenase Family (ALDH2) Primary screen (AID 2061308); further: nearly all actives have a fitted effect of over 55% in size
[2] = molecular target: Retinaldehyde dehydrogenase 3 (Homo sapiens) (UniProt P47895); assay: qHTS for Inhibitors of the Aldehyde Dehydrogenase Family (ALDH1A3) Primary screen (AID 2061315)

NC(=O)C1CCN(c2nnc(-c3ccc4c(c3)OCCCO4)s2)CC1
Potency [1]: inactive | Potency [2]: inactive

O=C([C@@H](Cc1ccc(O[S+](=O)([O-])c2ccccn2)cc1)N[S+](=O)([O-])c1cccc2cccnc12)N1CCN(c2ccccc2)CC1
Potency [1]: inactive | Potency [2]: inactive

Cc1cc(NS(=O)(=O)c2ccc(NC(=O)Cc3ccc(C)c(F)c3)cc2)no1
Potency [1]: inactive | Potency [2]: inactive

FC(F)(F)c1ccccc1-c1nc(NCC23CC4CC(CC(C4)C2)C3)c2ccccc2n1
Potency [1]: inactive | Potency [2]: inactive

O=S(=O)(c1ccc2c(c1)OCCO2)N1CCN(S(=O)(=O)c2cccc3cccnc23)CC1
Potency [1]: inactive | Potency [2]: inactive

O=C(Nc1ccc(-c2nc3ccccc3[nH]2)cc1)Nc1ccc2occc2c1
Potency [1]: inactive | Potency [2]: inactive

O=[S+]([O-])(c1ccc2c(c1)OCCO2)N1CCN([S+](=O)([O-])c2c(Cl)cc(Cl)cc2Br)CC1
Potency [1]: inactive | Potency [2]: inactive

O=C(Nc1ccc(Cl)c(Cl)c1)N1CCN(c2ccncc2)CC1
Potency [1]: inactive | Potency [2]: inactive

FC(F)(F)c1cccc(Nc2ccc(CNc3nc(-c4ccccc4C(F)(F)F)nc4ccccc34)cc2)c1
Potency [1]: inactive | Potency [2]: inactive

O=C1NS(=O)(=O)C(c2ccccc2)C1c1ccccc1 (configuration not stated)
Potency [1]: inactive | Potency [2]: inactive

Cc1ccc(OCCn2c(CCNC(=O)C(C)(C)C)nc3ccccc32)cc1
Potency [1]: inactive | Potency [2]: inactive

Cc1cc(-c2nnc3n2CCC3)c(C)n1-c1ccccc1
Potency [1]: inactive | Potency [2]: inactive

Cc1cc(C)nc(NC(=S)N2CCN(c3nc4ccccc4o3)CC2)c1
Potency [1]: inactive | Potency [2]: inactive

Cc1ccc(NS(=O)(=O)c2cccc(C(=O)Nc3nc(-c4ccccc4)cs3)c2)cc1
Potency [1]: inactive | Potency [2]: inactive

Fc1cc(Nc2nc(-c3ccncc3)nc3ccccc23)ccc1-c1cccc(OC(F)(F)F)c1
Potency [1]: inactive | Potency [2]: inactive

Cc1cc(C)nc(NC(=S)N2CCN(c3ccc(F)cc3F)CC2)c1
Potency [1]: inactive | Potency [2]: inactive

COc1cc(F)c(S(=O)(=O)N2CCN(S(=O)(=O)c3ccco3)CC2)c(F)c1
Potency [1]: inactive | Potency [2]: inactive

O=C(Cc1ccc(Cl)c(Cl)c1)Nc1ccc([S+](=O)([O-])Nc2cccc([N+](=O)[O-])c2)cc1
Potency [1]: inactive | Potency [2]: inactive

Cn1c2cc(C#N)sc2c2cnn(Cc3ccccc3F)c(=O)c21
Potency [1]: inactive | Potency [2]: inactive

COc1cccc(C2c3c(ncn(-c4ccccn4)c3=N)Oc3ccc4ccccc4c32)c1 (configuration not stated)
Potency [1]: inactive | Potency [2]: inactive

O=C(Nc1ccc(Cl)cc1)Nc1cccc(-c2cccc(N3CCCC3)n2)c1
Potency [1]: inactive | Potency [2]: inactive

O=C(OCC#CCSc1nnc(-c2ccccc2F)o1)c1ccc(F)cc1
Potency [1]: inactive | Potency [2]: inactive

Cc1cc(NS(=O)(=O)c2ccc(NC(=O)Cc3ccc4ccccc4c3)cc2)no1
Potency [1]: inactive | Potency [2]: inactive

O=C(Cc1ccc2ccccc2c1)Nc1ccc(S(=O)(=O)Nc2nccs2)cc1
Potency [1]: inactive | Potency [2]: inactive

Cc1noc(C)c1-c1ccc2ncnc(NCc3ccc(C(F)(F)F)o3)c2c1
Potency [1]: inactive | Potency [2]: inactive

CC[C@H](C)[C@H](NC(=O)[C@H]([C@@H](C)CC)N(C)C(C)=O)C(=O)N[C@H](C(=O)N[C@@H](CC(C)C)C(=O)[C@@]1(C)CO1)[C@@H](C)O
Potency [1]: inactive | Potency [2]: inactive

N#Cc1c(-c2ccc3ccccc3c2)no[n+]1[O-]
Potency [1]: inactive | Potency [2]: inactive

N#Cc1nc(Nc2cc(F)cc(F)c2)c2ncn(CCCO)c2n1
Potency [1]: inactive | Potency [2]: inactive

Cc1ccc(NS(=O)(=O)c2ccc(F)cc2)cc1C
Potency [1]: inactive | Potency [2]: inactive

CCN1CCCC1Cn1c(-c2ccccc2)nc2c(NC3CCCCC3)nc(C)nc21 (configuration not stated)
Potency [1]: inactive | Potency [2]: inactive

COc1ccc(C2c3c(ncn(Cc4ccccc4)c3=N)Oc3ccc4ccccc4c32)cc1OC (configuration not stated)
Potency [1]: inactive | Potency [2]: inactive

Cc1cc(C)cc(Cn2ncc3c4sc(C)cc4n(C)c3c2=O)c1
Potency [1]: inactive | Potency [2]: inactive

CC(C)(C)OC(=O)Cc1nnc(CNC(=O)c2ccccc2)s1
Potency [1]: inactive | Potency [2]: inactive

Cc1cc(N[S+](=O)([O-])c2ccc(NC(=O)Cc3cccc(Cl)c3Cl)cc2)no1
Potency [1]: inactive | Potency [2]: inactive

C=CCNc1oc(C2CCCC2)nc1C#N
Potency [1]: inactive | Potency [2]: inactive

O=C(c1ccc2c(c1)ncn2-c1ccc(Cl)cc1)N1CCCCC1
Potency [1]: inactive | Potency [2]: inactive

O=S(=O)(Nc1nccs1)c1ccc(NCc2cc(Cl)ccc2O)cc1
Potency [1]: inactive | Potency [2]: inactive

CN(Cc1ccco1)c1ncnc2ccc(-c3ccc4c(c3)OCO4)cc12
Potency [1]: inactive | Potency [2]: inactive

COC(=O)c1cccc(-c2noc(-c3ccccc3F)n2)c1
Potency [1]: inactive | Potency [2]: inactive

O=[S+]([O-])(Nc1ccccc1F)c1cccc(NC/C=C/c2ccccc2)c1
Potency [1]: inactive | Potency [2]: inactive

c1ccc(-n2cc(-c3nnc4n3CCCCC4)c3ccccc32)cc1
Potency [1]: inactive | Potency [2]: inactive

O=C(Nc1ccccc1F)c1ccc(O)c2ncccc12
Potency [1]: inactive | Potency [2]: inactive

COc1cccc(CNc2ccc(S(=O)(=O)Nc3cc(C)on3)cc2)c1O
Potency [1]: inactive | Potency [2]: inactive

FC(F)(F)c1ccccc1-c1nc(NCc2ccc(C3CCCCC3)cc2)c2ccccc2n1
Potency [1]: inactive | Potency [2]: inactive

Cc1cn2c(-c3cn[nH]c3)cnc2c(Nc2ccc(C(=O)N3CCNCC3)cc2F)n1
Potency [1]: inactive | Potency [2]: inactive

COc1ccc(CNc2ccc(S(=O)(=O)Nc3nccs3)cc2)c(O)c1
Potency [1]: inactive | Potency [2]: inactive

Oc1ccc(CNCc2ccccc2F)c2cccnc12
Potency [1]: inactive | Potency [2]: inactive

CCCn1c(C)nc2c(N(CCN(CC)CC)CCN(CC)CC)nc(C)nc21
Potency [1]: inactive | Potency [2]: inactive

O=C(O)c1ccc2c(c1)C(=O)N([C@H](Cc1ccc(C(F)(F)F)cc1)C(=O)O)C2=O
Potency [1]: inactive | Potency [2]: inactive

O=S(=O)(c1ccc2c(c1)OCCO2)C1CCN(S(=O)(=O)c2c(F)cccc2F)CC1
Potency [1]: inactive | Potency [2]: inactive

C=CCNc1oc(-c2cccc(F)c2)nc1C#N
Potency [1]: inactive | Potency [2]: inactive

O=C(NC(NC(=S)Nc1ccc(F)c([N+](=O)[O-])c1)C(Cl)(Cl)Cl)C(c1ccccc1)c1ccccc1 (configuration not stated)
Potency [1]: inactive | Potency [2]: inactive

O=C(OCC#CCSc1nnc(-c2ccc3ccccc3c2)o1)c1cccc(F)c1
Potency [1]: inactive | Potency [2]: inactive

CN(c1cccc2cccnc12)S(=O)(=O)c1ccccc1
Potency [1]: inactive | Potency [2]: inactive

Cc1ccc(S(=O)(=O)Nc2cc([N+](=O)[O-])ccc2C(=O)Nc2nc(-c3ccccc3)cs2)cc1
Potency [1]: inactive | Potency [2]: inactive

COc1ccc(C2Nc3ccccc3C(=O)N2Cc2cccs2)cc1COc1c(C)cccc1C (configuration not stated)
Potency [1]: inactive | Potency [2]: inactive

COc1ccc(-c2ccc3ncnc(NCc4ccc(C)o4)c3c2)cc1OC
Potency [1]: inactive | Potency [2]: inactive

O=S(=O)(c1ccc(F)cc1)N1CCN(S(=O)(=O)c2ccc3c(c2)OCCO3)CC1
Potency [1]: inactive | Potency [2]: inactive

COc1ccc(C2=Nn3c(nnc3-c3ccccc3F)SC2)cc1OC
Potency [1]: inactive | Potency [2]: inactive

O=S(=O)(Nc1nccs1)c1ccc(NCc2ccc(Cl)cc2O)cc1
Potency [1]: inactive | Potency [2]: inactive

Cc1cnc(-c2ccccc2C(C)C)nc1NCc1ccc(C#N)cc1
Potency [1]: inactive | Potency [2]: inactive

COc1cccc(O)c1CNc1ccc(S(=O)(=O)Nc2nccs2)cc1
Potency [1]: inactive | Potency [2]: inactive

Cc1cccc(CNc2nc(-c3ccccc3C(F)(F)F)nc3ccccc23)c1
Potency [1]: inactive | Potency [2]: inactive

O=C(c1ccc2c(c1)ncn2-c1cccc(C(F)(F)F)c1)N1CCCCC1
Potency [1]: inactive | Potency [2]: inactive

CCOc1ccc(CCNC(=O)c2ccc3ccccc3n2)cc1OCC
Potency [1]: inactive | Potency [2]: inactive

CCOc1ccc(CCNC(=O)c2cnon2)cc1OCC
Potency [1]: inactive | Potency [2]: inactive

COc1ccc(-c2nnc3n2N=C(c2cccc(OC)c2)CS3)cc1
Potency [1]: inactive | Potency [2]: inactive

Cc1ccc(S(=O)(=O)Nc2ccccc2C(=O)Nc2nc(-c3ccc(Cl)cc3)cs2)cc1
Potency [1]: inactive | Potency [2]: inactive

COc1cccc(CNc2ccc(S(=O)(=O)Nc3ccc(-c4ccccc4)cc3)cc2)c1O
Potency [1]: inactive | Potency [2]: inactive

O=S(=O)(Nc1nccs1)c1ccc(NCc2cc(F)ccc2O)cc1
Potency [1]: inactive | Potency [2]: inactive

O=C(NCc1nnc(-c2cc3ccccc3[nH]2)s1)c1ccccc1
Potency [1]: inactive | Potency [2]: inactive

Cc1cnc(-c2ccccc2C(C)C)nc1NCC1CCN(c2cccnc2)C1 (configuration not stated)
Potency [1]: inactive | Potency [2]: inactive

COc1cc(-c2ncn(/C=C\C(=O)OC(C)C)n2)cc(C(F)(F)F)c1
Potency [1]: inactive | Potency [2]: inactive

COc1ccc(OC)c(C(=O)Nc2nc(-c3ccccc3)cs2)c1
Potency [1]: inactive | Potency [2]: inactive

N#Cc1nc(Nc2cc(F)cc(F)c2)nc(NC2CCCC2)n1
Potency [1]: inactive | Potency [2]: inactive

CC(=O)Nc1sc2c(c1-c1nc3ccccc3s1)CCS(=O)(=O)C2
Potency [1]: inactive | Potency [2]: inactive

CC(=O)O[C@@H]1C[C@]2(C)[C@@]3(CCC4[C@@]5(C)CC[C@H](O[C@@H]6O[C@H](C(=O)O)[C@@H](O)[C@H](O[C@@H]7O[C@H](CO)[C@H](O)[C@H](O)[C@H]7O[C@@H]7O[C@@H](C)[C@H](O)[C@@H](O)[C@H]7O[C@@H]7OC[C@](O)(CO)[C@H]7O)[C@H]6O[C@@H]6O[C@H](CO)[C@H](O)[C@H](O)[C@H]6O)C(C)(C)C5CC[C@]42C)O[C@@H](O)[C@]12C3CC(C)(C)[C@@H](OC(=O)/C=C/c1ccc(O)c(O)c1)[C@@H]2OC(=O)/C=C/c1ccccc1 (some centres not stated)
activity change, negative = inhibition [1]: 3.11% [at 11.2 µM] | activity change, negative = inhibition [2]: 17.4% [at 11.2 µM]

O=C1CCCC2=C1C(c1[nH]ncc1Cl)N=C(Nc1ccccn1)N2 (configuration not stated)
Potency [1]: inactive | Potency [2]: inactive

CN(C)c1cccc(NS(=O)(=O)c2ccc(NC(=O)Cc3ccc(Cl)c(Cl)c3)cc2)c1
Potency [1]: inactive | Potency [2]: inactive

O=C(O)C1CCC(C(=O)Nc2ccc([S+](=O)([O-])Nc3nccs3)cc2)CC1 (configuration not stated)
Potency [1]: inactive | Potency [2]: inactive

N[C@@H](Cc1ccc(OS(=O)(=O)c2ccccn2)cc1)C(=O)N1CCN(c2ccccc2)CC1
Potency [1]: inactive | Potency [2]: inactive
